The record followed here is the OligoGym collection.
Note: reference of the scale not given here.

The target of the first assay is BST2. As to the kind of experiment: pooled miR-30 sensor sort-seq; sequence = guide strand. The following applies: shRNA.
Sequence TAATGTAGTGATCTCTCCCTCA displayed a sensor-assay potency score (higher = more potent) of 0.239.
Same read-out and setting: the result for TTAATGTAGTGATCTCTCCCTC reads -0.16; that for TACTTCTTGTCCGCGATTCTCA, -0.543.
TACAGCGCTTATCCCCGTCTTC showed a sensor-assay potency score (higher = more potent) of -1.34.
Sequence TCAAGCTCCTCCACTTTCTTTT had a sensor-assay potency score (higher = more potent) of -0.76.
Same read-out and setting: the result for ATGTAGTGATCTCTCCCTCAAG reads -1.69; that for TCAGTCGCTCCACCTCTGCAGA, -1.23.
On the same count and under the same terms, the figure for TAGTACTTCTTGTCCGCGATTC is -1.14; for TGAAGCTTATGGTTTAATGTAG it is -0.303.

Another assay addresses BTAF1. The assay is described as above. The following applies: shRNA.
Regarding TAAGAGTACAATAATAGTCTTG, the sensor-assay potency score (higher = more potent) is -0.191.
On to TTTTGATCTTGCATATTCCTGG, for which the sensor-assay potency score (higher = more potent) is -0.211.
Same read-out and setting: the result for TAACCAGTTCACACCATCCTGC reads -0.839; that for TACAGCAACAAAGTGCTCCTAA, 0.633; that for TTACTCAACAGTTCCATCCAAA, -0.305.
Still for that read-out and setting: the figure for TTGATCTTGCATATTCCTGGGC is 0.499; for TAGAGTGTAATTATACCTCTGT it is 0.377; for TAGAACTTTCGGAAGTAGGTTC it is -0.237.
The same measure, in the same setting: the figure for TAATACTATTTGTTGAAGCTGT is 0.361; for TAGCTTCAACAGCTTGTCCTGC it is -0.281.
For the sequence TAAAGTATTAATTACATCCTGA, the sensor-assay potency score (higher = more potent) was -0.104.
TTTACTGCTTTTGACAACTTTG registered a sensor-assay potency score (higher = more potent) of -1.03.

For the next assay, the target named is BVES. The description is as above. The following applies: shRNA.
Take TTGTGCATCTGAGTTGATCTAA: the sensor-assay potency score (higher = more potent) is 0.0688.
The same measure, in the same setting: the result for TTAGTCTTCTGAACAAATCTGG reads 0.0292.
The same measure, in the same setting: the figure for TTATCATCTGCAATAATGGTGA is -0.542; for TAGTCTTCTGAACAAATCTGGA it is -1.1; for TTCTTCTATCGGTTTCATCTTG it is -0.512.
On the same count and under the same terms, the figure for TTTTTCACCTTTGTGCATCTGA is 0.533.
TTTCATACAAGAAAGGTTCTGA: the sensor-assay potency score (higher = more potent) came to 0.905.
On the same count and under the same terms, the figure for TTCTGCTCCTTCTTCTATCGGT is 0.109; for ATTTGCTACATGAAAAACCAGA it is -1.03.
Same read-out and setting: the figure for TTATATCCAAGGCACATCGGTA is -1.03; for TTCCTTTTCAATCTTTACCGGT it is -0.474; for TCTTCTATCGGTTTCATCTTGG it is 0.0355.

A further assay concerns the target BZW1. The assay is described as above. The following applies: shRNA.
For TTGTGAAGTGTTCAACACTTTG, the sensor-assay potency score (higher = more potent) was -1.21.
Regarding TTACTTCATCTTCAAAACCTTT, the sensor-assay potency score (higher = more potent) is -1.14.
The same measure, in the same setting: the figure for TTCAAGAACAGCAGCAGCTTTT is -0.773; for TTGCTCAAGGAAAACACTCTTC it is -0.371.
The same measure, in the same setting: the result for TGAAACTCCTTCTTTAACCAAA reads -0.866; that for TTCTTCTTCAGCATTTTTGAGC, -0.679.
